# Screens: PubChem BioAssay, National Center for Advancing Translational Sciences (NCATS)
# The list is not random: actives were taken first. Their share in the collection is about 10%.
# G9a block: qHTS Assay for Inhibitors of Histone Lysine Methyltransferase G9a. Histone-lysine N-methyltransferase EHMT2 (Homo sapiens), Q96KQ7. G9a H3K9 monomethylation, AlphaScreen, 2 h. Potency, µM (series often up to 102 µM), inactives show top-dose activity, negative = inhibition, actives largely listed as inhibitors. actives 8.8% (n = 350,000). AID 504332, 2011; also: % is scaled to controls: 0 for no effect and ±100 for the full control effect; nearly all actives have a fitted effect of over 75% in size
# Target sequence (Q96KQ7 913-1193 limits assumed): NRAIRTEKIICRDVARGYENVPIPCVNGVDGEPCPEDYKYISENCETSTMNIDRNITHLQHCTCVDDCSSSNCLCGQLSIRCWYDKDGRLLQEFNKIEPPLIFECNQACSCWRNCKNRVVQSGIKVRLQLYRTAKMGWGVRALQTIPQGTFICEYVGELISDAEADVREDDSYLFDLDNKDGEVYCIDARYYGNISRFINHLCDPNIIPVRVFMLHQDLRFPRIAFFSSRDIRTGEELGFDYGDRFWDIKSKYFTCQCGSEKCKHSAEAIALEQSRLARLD
#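 Quantitative HTS format: methyltransferase activity on a biotin-tagged H3K9 peptide is measured by AlphaScreen, using a rabbit anti-monomethyl-H3K9 antibody with streptavidin donor and anti-IgG acceptor beads. Final levels are 20 nM enzyme, 500 nM peptide, 20 uM SAM; 2 h RT.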
# HP1b binding inh: HTS for Inhibitors of HP1-beta Chromodomain Interactions with Methylated Histone Tails. Chromobox protein homolog 1 (Homo sapiens), P83916. AlphaScreen HP1-beta / biotin-H3K9me3 peptide binding. Potency, µM (titrated, usually from 114 µM), without a hit: at the highest dose activity change, negative = inhibition, most hits filed as inhibitors. actives 0.56% (n = 390,000); also: nearly all actives have a fitted effect of over 70% in size
# Target sequence (P83916 whole entry, looked up): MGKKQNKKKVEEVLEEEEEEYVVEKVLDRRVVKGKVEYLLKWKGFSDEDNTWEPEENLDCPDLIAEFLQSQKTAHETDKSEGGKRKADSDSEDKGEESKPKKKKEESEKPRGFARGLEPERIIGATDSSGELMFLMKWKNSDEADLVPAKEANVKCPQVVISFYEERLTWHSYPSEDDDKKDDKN
#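 HP1-beta protein (50 nM final) preincubated 30 min at room temperature with biotinylated H3(1-18)K9me3 peptide (50 nM) in PBS pH 7.4, 0.01% Tween-20, then compound added for 30 min. AlphaScreen streptavidin donor/nickel chelate acceptor beads (10 ug/mL final), 30 min dark, luminescence read.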
# BAZ2B block: qHTS Assay for Inhibitors of BAZ2B; actives 4.4% (n = 360,000); Potency, µM (series often up to 114 µM), without a hit: top-dose activity change, negative = inhibition, usual class: inhibitors; AID 504333, 2011; AlphaScreen BAZ2B-H3K14Ac peptide displacement; also: % is scaled to controls: 0 for no effect and ±100 for the full control effect; nearly all actives have a fitted effect of over 60% in size
#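 Inhibition is scored as reduced AlphaScreen emission. The BAZ2B/b-H3(5-23)K14Ac complex (50 nM each) in PBS pH 7.4, 0.01% Tween-20 meets compound (up to 110 uM) for 30 min at RT before bead addition.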
# GLS inh: qHTS for Inhibitors of Glutaminase (GLS) | Glutaminase kidney isoform, mitochondrial (Homo sapiens), O94925 | GLS enzymatic activity, qHTS titration | Potency, µM (doses to about 45.5 µM), without a hit: top-dose activity change, negative = inhibition, hits mostly inhibitors | actives 0.21% (n = 410,000) | AID 624170, 2012; also: % is scaled to controls: 0 for no effect and ±100 for the full control effect
#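 Glutamate formation by hKGA was monitored fluorometrically using coupled glutamate oxidase, HRP and Amplex Red. Substrate was added as 1 mM L-glutamine solution; incubation was 30 min at RT after an initial read.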
# JMJD2A Tudor: qHTS Assay for Inhibitors of JMJD2A-Tudor Domain | Lysine-specific demethylase 4A (Homo sapiens), O75164 | Potency, µM (titrated, usually from 114 µM), inactives show at the highest dose activity change, negative = inhibition, usual class: inhibitors | AID 504339, 2011 | AlphaScreen JMJD2A-Tudor / H3K4me3 peptide binding | actives 4.4% (n = 390,000); also: % is scaled to controls: 0 for no effect and ±100 for the full control effect; nearly all actives have a fitted effect of over 50% in size
# Active calls of the source: *; ? = inconclusive; . = no result given; [ ] = dose if it differs, or a comment. Calls follow the shape of the dose curve; as a rule, active = well fitted curve in the direction sought with a large enough effect; inconclusive = small, poorly fitted or top-dose-only effect, or another doubt; inactive = no such curve, though single readings can be large; an effect the other way counts as inactive or inconclusive. Potency is read from the fitted curve at half-maximal effect.
SMILES,G9a block,HP1b binding inh,BAZ2B block,GLS inh,JMJD2A Tudor
COc1cc(NC(=S)N2CCC(C(N)=O)CC2)c(OC)cc1Cl,44.7µM*,16.9%,-18.6%,3.9%,-18.7%
CCc1ccc(C(=O)NNc2ccc(F)cc2)cc1,.,-21.9%,?,26.8%,-22.3%
Fc1cccc(C[n+]2csc3ccccc32)c1,11.2µM*,18.2%,?,28.1%,79.4µM*
CCOc1ccc(S(=O)(=O)N2CCC(C(=O)N3CCCCCC3)CC2)cc1Cl,22.5%,6.0%,-17.4%,2.4%,-17.5%
NC(=S)Nc1cccc2cccnc12,22.2%[2.33 µM],10.0%,?,12.3%,-30.8%
O=C1C(Br)=Cc2cccc3cccc1c23,?,-37.1%,25.1µM*,-0.2%,?
O=C(Nc1nnc(-c2ccccc2Cl)o1)c1ccco1,?,12.5%,79.4µM*,-10.7%,79.4µM*
O=C(COc1ccc(Cl)cc1)Nc1ncc([N+](=O)[O-])s1,?,26.0%,-23.9%,17.5%,-12.2%
CC(NC(=O)C(=O)N1CCCCC1)C(c1cccs1)N1CCN(c2ccc(F)cc2)CC1 (stereo unspecified),?,15.4%,?,10.8%,-29.7%
CN(Cc1ccc(OC(F)F)cc1)C(=O)/C=C/c1ccc(S(=O)(=O)N2CCOCC2)cc1,.,30.6%,.,-5.4%,-21.4%
COC(=O)c1ccc(CNC(=O)Cn2nnnc2CN(C)C(C)C)cc1,.,54.8%,-4.6%,1.5%,-12.5%
C#CCOC(=O)CN1C(=O)c2cccc3cccc(c23)C1=O,-1.6%,40.2%,-4.7%,0.3%,-13.3%
O=C(O)c1ccc(Sc2nnc(-c3cccc(Br)c3)o2)c([N+](=O)[O-])c1,50.1µM*,10.1%,-37.8%,11.6%,-1.6%
O=C(NCC1CCN(Cc2cccc(Cl)c2)CC1)Nc1ccc(Cl)cc1,-12.8%,42.6%,-38.3%,-9.7%,-30.4%
COc1ccc(C(=O)C2CCCN(Cc3cccn3-c3ccc(Cl)cn3)C2)c(OC)c1 (stereo unspecified),-18.7%,-16.4%,56.2µM*,-1.7%,-28.6%
CN1CCN(S(=O)(=O)c2ccc(Oc3cccc(C(F)(F)F)c3)nc2)CC1,?,32.5%,5.1%,-2.3%,?
S=c1[nH]nc(CSCCOc2ccccc2)o1,.,36.4%,-17.5%,25.6%,-16.7%
CCC(C)(C)n1nnnc1C(c1cc2ccc(OC)cc2[nH]c1=O)N1CCc2ccccc21 (stereo unspecified),12.6µM*,-21.8%,?,-4.0%,?
C/C(CC(=O)Nc1cc(C)ccn1)=N\NC(=O)c1cccc(C)c1,102.8%[59 µM],17.8%,89.1µM*,20.5%,-12.4%
O=C(O)CN1C(=O)/C(=C2\SC(=S)N(C(Cc3ccccc3)C(=O)O)C2=O)c2ccccc21 (stereo unspecified),50.1µM*,-14.8%,56.2µM*,?,-26.5%
COc1ccc(CN2CCC(C(=O)c3ccc(F)cc3)CC2)cc1,5.6%,23.9%,-4.6%,-8.4%,-11.6%
CCOCc1cc(CN2CCN(c3ccccc3OC)CC2)c(O)c2ncccc12,-41.8%[59 µM],32.4%,5.62µM*,8.5%,22.4µM*
O=C1OC(c2ccc3ccccc3c2O)(c2ccc3ccccc3c2O)c2ccccc21,.,?,.,11.2µM*,31.6µM*
c1ccc(CNn2c(N3CCOCC3)nc3ccccc32)cc1,9.2%,35.9%,12.7%,5.3%,0.0%
CCC(C(=O)NC1CCCC1)N(C(=O)Cn1nnc(-c2ccc(C)o2)n1)C(C)(C)C (stereo unspecified),31.6µM*,31.6%,4.7%,-19.5%,-13.5%
SMILES,G9a block,HP1b binding inh,BAZ2B block,GLS inh,JMJD2A Tudor
CCOc1ccc(NC(=O)COc2ccc(S(=O)(=O)N3CCOCC3)cc2)cc1,.,14.9%,.,-7.2%,-8.2%
CCOC(=O)c1[nH]c(COC(=O)c2ccccc2NC(=O)c2ccco2)c(C(=O)OCC)c1C,-0.8%[12.7 µM],24.1%,-27.6%,3.4%,-6.6%
Cc1ccc(NC(=O)c2ncn(CC(=O)N[C@H](C)c3cccc4ccccc34)n2)cc1C,.,20.9%,.,-0.3%,-24.5%
COc1ccc2cc(C(c3nnnn3C3CCCC3)N3CCc4ccccc4C3)c(=O)[nH]c2c1 (stereo unspecified),10µM*,13.4%,.,-0.8%,-25.2%
CC1CCCC(C)N1/N=C/c1cccc([N+](=O)[O-])c1 (stereo unspecified),-16.7%[59 µM],-32.6%,10.5%[0.457 µM],2.9%,?
CC(=O)c1cc(NC(=O)c2ccc([N+](=O)[O-])cc2)c(=O)oc1C,22.4µM*,30.1%,-22.9%,0.6%,9.3%
O=C(N/N=C/c1ccsc1)c1cc(-c2ccncc2)nc2ccccc12,3.1%,16.2%,-24.8%,17.0%,-17.1%
CCC(=O)c1ccc(OCCn2cnc3ccccc32)cc1,11.4%[12.7 µM],4.7%,-25.6%,-8.4%,79.4µM*
NC(=O)C(CC(=O)O)NC(=O)[C@@H]1CCOc2c(I)cc([N+](=O)[O-])cc2C(=O)N[C@@H](CO)C(=O)N[C@@H](Cc2ccc(O)cc2)C(=O)N1 (stereo partly specified),22.4µM*,-11.9%,?,?,50.1µM*
Cc1occc1C(=O)Nc1ccc(S(=O)(=O)N2CCN(C)CC2)cc1,56.2µM*,23.2%,4.4%,0.3%,-19.2%
COc1cccc(C(=O)Nc2nnc(-c3cccs3)o2)c1,-4.4%,50.2%,?,18.3%,-12.8%
CCOc1ccc(NC(=O)CN2CCN(CC(=O)Nc3ccc(N(CC)CC)cc3)CC2)cc1,?,20.0%[57 µM],-2.0%,13.5%,-6.4%
CC1=C(C(=O)OCc2ccccc2)C(c2ccccc2Cl)NC(=O)N1CCCCCC(=O)O (stereo unspecified),79.4µM*,24.1%,-30.7%,1.9%,-4.2%
Cc1ccc2[nH]c3c(c2c1)CN(C(=O)CN1CCCCC1)CC3,50.1µM*,14.1%,?,10.6%,-14.1%
COC(=O)CSc1nc(N)c(C#N)c(-c2ccc(O)cc2)c1C#N,-2.3%,42.3%,-6.3%,11.2µM*,-16.4%
Cc1ccnc(NC(=O)CNC(=O)c2ccc3ccccc3c2)c1,-0.7%[59 µM],22.7%,-37.7%,3.9%,-16.6%
Nn1c(Cc2cccc3ccccc23)nnc1SCC(=O)NCC1CCCO1 (stereo unspecified),-4.5%[2.33 µM],24.3%,12.6%,3.1%,?
CCC1=[N+](CC(=O)c2ccc(C)cc2)CCn2c(C)ccc21,?,8.7%,-34.6%,-0.7%,-18.5%
O=C(c1ccco1)N1C(=O)c2cccc3cccc1c23,5.0%[12.7 µM],-15.6%,-26.7%,-20.3%,-21.2%[11.4 µM]
Cc1ccn2c(Nc3ccc(F)cc3)c(-c3ccc(C)o3)nc2c1,-45.1%[59 µM],38.8%,-7.3%,-5.4%,-10.2%
CCc1ccc2nc(N3CCC(C(=O)NCCC(C)C)CC3)sc2c1,14.1µM*,19.4%,-2.3%,0.5%,-13.3%
O=C(CCCn1c(=S)[nH]c2cc3c(cc2c1=O)OCO3)N1CCN(C2CCCCC2)CC1,?,24.7%,-27.2%,-8.8%,79.4µM*
CCCC(C(=O)NCCc1ccc(S(N)(=O)=O)cc1)c1ccccc1 (stereo unspecified),?,18.8%,4.1%,-5.6%,4.9%
CN(CCc1ccccc1)C(=O)c1cccc(NC(=O)Cc2cccc(NC(=O)C3CCN(C(=O)C4CC4)CC3)c2)c1,.,20.2%,.,5.7%,-13.8%
Cc1ccc2c(c1)N(C(=O)CSc1nncn1C)C(C)(C)c1ssc(=S)c1-2,14.1µM*,-32.7%,.,5.9%,79.4µM*
